The supplement of paper PMC11732987, “Enantioselective OTUD7B fragment discovery through chemoproteomics screening and high-throughput optimisation” (Communications Chemistry, 2025)
Values without a mark were called inactive.

Columns and labels:
Assay in all cases: log2 ratio of Biotin-Ahx-Ub-VS probe labelling (fragment/DMSO); higher = less target engagement (more negative = stronger competition), active = hit call of the paper (q ≤ 0.05, log2 ratio ≤ -1)
Conditions in all cases: compound concentration: 200 uM; treatment time: 3 h
ALG13 = molecular target: T1, ALG13 (UniProt Q9NP73)
T1 sequence (whole entry): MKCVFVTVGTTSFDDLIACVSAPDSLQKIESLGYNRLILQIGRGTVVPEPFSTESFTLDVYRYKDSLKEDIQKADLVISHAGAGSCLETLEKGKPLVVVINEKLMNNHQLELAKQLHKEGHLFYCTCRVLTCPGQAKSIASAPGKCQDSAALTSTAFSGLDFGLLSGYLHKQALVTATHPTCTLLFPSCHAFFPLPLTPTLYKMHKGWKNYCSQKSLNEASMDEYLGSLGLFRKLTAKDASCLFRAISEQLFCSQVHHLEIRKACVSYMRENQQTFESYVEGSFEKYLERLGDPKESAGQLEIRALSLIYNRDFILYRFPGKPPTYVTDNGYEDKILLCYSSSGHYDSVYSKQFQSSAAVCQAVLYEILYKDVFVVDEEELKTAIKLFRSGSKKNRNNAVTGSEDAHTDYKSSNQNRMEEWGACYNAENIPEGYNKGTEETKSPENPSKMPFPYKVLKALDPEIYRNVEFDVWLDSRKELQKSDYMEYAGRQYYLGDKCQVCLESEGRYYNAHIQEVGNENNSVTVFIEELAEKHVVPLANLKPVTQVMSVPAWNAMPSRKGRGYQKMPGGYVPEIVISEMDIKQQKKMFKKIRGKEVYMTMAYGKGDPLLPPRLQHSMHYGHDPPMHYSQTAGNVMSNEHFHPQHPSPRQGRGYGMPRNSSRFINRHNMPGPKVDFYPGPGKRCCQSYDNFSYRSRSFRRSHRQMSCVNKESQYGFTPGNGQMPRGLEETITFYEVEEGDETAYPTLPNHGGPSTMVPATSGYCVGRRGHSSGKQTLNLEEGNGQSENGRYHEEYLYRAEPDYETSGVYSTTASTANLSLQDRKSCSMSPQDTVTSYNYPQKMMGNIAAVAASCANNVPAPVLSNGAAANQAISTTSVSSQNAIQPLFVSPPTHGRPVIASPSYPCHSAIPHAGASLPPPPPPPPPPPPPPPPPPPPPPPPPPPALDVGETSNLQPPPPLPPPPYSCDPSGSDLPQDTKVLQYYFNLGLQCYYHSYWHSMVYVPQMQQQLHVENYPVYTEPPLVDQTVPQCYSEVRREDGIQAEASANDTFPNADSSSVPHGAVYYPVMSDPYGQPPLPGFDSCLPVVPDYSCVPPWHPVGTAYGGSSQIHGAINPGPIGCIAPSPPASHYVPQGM
In short: (§1)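 The table lists average log2 ratios of fragment over vehicle, from an unpaired t-test on global-median-normalised Spectronaut label-free quantities. Proteins with ≥2 unique peptides were used. Samples were HEK293T lysate (495 µg) treated in triplicate with fragment at 200 µM or vehicle for 3 h, then with Biotin-Ahx-Ub-VS (0.5 µM final) for 1 h, with labelled DUBs NeutrAvidin-enriched and run by diaPASEF LC-MS/MS.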

ATXN3 = ATXN3 (UniProt P54252)
In short: as §1

BAP1 = molecular target: T2, BAP1 (UniProt Q92560)
T2 sequence (whole entry): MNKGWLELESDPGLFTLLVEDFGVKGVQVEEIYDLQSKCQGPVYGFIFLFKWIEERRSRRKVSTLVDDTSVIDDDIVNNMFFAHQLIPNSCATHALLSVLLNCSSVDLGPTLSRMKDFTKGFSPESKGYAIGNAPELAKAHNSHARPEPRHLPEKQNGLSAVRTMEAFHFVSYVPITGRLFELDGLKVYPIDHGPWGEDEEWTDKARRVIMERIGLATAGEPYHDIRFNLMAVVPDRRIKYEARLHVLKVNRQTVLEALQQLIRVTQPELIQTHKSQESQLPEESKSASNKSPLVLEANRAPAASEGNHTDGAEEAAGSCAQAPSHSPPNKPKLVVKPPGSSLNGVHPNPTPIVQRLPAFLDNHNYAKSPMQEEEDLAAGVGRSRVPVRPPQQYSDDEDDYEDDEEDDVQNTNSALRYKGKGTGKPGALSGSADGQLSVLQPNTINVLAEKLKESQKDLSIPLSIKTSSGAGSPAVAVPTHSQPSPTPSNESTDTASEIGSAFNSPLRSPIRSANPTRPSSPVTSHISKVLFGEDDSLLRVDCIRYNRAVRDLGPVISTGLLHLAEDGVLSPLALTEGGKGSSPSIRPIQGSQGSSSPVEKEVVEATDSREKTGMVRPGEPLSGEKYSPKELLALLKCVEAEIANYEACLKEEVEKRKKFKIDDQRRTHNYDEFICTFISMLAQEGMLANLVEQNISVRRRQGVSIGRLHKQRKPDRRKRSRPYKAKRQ
In short: as §1

EIF3F = EIF3F (UniProt O00303)
In short: as §1

EIF3H = EIF3H (UniProt O15372)
In short: as §1

FAM105A = molecular target: T3, FAM105A (UniProt Q9NUU6)
T3 sequence (whole entry): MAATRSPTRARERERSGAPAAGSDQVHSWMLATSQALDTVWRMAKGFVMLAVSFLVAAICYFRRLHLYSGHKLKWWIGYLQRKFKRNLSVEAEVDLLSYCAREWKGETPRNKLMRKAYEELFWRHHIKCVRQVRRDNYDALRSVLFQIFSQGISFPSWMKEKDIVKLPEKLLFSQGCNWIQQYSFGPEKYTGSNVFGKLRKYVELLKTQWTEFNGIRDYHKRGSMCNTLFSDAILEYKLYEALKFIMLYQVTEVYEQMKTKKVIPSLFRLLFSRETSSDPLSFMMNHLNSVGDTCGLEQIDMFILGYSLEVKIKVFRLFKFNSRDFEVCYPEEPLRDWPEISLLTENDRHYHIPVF
In short: as §1

OTUB1 = OTUB1 (UniProt Q96FW1)
In short: as §1

OTUD4 = molecular target: T4, OTUD4 (UniProt Q01804)
T4 sequence (whole entry): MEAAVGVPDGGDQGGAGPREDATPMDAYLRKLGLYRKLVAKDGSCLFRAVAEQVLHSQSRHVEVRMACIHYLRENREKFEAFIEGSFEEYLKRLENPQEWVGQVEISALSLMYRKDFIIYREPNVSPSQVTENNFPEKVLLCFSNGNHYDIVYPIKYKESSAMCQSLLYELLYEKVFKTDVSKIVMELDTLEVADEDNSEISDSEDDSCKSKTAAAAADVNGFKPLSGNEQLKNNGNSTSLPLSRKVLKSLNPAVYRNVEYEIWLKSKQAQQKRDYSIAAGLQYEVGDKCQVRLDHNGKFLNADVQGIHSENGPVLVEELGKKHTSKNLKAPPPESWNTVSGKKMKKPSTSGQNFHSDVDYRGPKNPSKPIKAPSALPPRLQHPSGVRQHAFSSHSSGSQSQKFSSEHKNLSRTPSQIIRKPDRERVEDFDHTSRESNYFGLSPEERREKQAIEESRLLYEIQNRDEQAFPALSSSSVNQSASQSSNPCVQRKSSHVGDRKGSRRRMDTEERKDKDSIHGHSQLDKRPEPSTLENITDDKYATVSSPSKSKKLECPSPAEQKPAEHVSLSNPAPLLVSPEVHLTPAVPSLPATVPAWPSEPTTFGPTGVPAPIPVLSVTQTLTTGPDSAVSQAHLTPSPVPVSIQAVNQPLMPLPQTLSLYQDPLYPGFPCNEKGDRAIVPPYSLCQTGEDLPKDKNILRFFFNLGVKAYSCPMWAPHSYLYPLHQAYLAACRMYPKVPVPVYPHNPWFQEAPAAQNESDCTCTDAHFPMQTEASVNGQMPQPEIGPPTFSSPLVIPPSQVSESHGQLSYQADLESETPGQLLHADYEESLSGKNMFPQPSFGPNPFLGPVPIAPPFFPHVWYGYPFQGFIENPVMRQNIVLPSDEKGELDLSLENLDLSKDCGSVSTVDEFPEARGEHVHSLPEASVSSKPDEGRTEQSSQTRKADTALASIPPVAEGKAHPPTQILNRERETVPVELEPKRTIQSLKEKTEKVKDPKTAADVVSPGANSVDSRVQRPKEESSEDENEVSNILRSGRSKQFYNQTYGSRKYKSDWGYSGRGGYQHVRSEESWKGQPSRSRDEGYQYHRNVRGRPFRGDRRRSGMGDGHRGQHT
In short: as §1

OTUD5 = molecular target: T5, OTUD5 (UniProt Q96G74)
T5 sequence (whole entry): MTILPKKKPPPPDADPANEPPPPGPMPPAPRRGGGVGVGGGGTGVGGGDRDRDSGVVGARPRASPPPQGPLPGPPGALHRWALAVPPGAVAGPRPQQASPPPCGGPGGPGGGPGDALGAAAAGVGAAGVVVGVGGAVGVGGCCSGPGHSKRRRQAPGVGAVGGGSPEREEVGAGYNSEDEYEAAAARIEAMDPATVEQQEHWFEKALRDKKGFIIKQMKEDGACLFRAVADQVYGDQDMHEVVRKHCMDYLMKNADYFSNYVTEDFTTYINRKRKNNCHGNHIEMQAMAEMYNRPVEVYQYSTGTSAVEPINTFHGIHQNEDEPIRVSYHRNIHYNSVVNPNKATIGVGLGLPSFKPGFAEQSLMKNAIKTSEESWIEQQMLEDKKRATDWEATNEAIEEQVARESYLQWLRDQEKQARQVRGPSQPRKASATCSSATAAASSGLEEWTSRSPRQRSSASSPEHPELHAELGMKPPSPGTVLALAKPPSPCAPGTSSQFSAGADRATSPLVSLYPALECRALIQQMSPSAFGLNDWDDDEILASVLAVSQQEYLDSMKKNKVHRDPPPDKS
In short: as §1

Chain of EIF3H (O15372 whole entry): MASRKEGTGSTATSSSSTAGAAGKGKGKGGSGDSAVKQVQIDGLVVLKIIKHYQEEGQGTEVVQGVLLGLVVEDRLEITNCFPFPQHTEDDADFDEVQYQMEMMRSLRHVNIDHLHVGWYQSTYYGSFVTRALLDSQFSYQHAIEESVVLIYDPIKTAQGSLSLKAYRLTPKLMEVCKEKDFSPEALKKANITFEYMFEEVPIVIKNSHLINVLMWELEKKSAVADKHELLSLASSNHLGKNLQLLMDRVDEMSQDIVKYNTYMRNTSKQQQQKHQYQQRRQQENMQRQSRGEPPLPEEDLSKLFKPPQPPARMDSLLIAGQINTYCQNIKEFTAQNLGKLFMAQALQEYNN
Chain of EIF3F (O00303 whole entry): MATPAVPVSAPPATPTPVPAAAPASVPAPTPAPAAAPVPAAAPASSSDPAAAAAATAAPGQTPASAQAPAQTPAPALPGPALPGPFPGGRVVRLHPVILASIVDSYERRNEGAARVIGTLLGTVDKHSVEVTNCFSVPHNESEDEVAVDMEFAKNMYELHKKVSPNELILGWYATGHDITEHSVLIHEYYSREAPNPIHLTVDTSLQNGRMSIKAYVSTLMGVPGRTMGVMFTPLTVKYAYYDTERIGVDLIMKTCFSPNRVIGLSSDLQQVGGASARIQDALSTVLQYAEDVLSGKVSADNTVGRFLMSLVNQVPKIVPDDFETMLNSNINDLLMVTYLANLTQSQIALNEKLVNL
Chain of ATXN3 (P54252 whole entry): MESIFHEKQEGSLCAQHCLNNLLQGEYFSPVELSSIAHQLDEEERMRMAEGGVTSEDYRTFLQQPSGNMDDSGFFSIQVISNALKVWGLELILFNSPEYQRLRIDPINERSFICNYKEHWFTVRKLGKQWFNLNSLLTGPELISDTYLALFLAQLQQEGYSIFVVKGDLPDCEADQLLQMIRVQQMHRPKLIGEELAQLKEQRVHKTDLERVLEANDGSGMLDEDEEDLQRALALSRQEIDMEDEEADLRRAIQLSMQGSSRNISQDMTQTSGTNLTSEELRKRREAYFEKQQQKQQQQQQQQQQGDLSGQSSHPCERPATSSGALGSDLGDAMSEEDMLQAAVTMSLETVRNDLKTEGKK
Chain of OTUB1 (Q96FW1 whole entry): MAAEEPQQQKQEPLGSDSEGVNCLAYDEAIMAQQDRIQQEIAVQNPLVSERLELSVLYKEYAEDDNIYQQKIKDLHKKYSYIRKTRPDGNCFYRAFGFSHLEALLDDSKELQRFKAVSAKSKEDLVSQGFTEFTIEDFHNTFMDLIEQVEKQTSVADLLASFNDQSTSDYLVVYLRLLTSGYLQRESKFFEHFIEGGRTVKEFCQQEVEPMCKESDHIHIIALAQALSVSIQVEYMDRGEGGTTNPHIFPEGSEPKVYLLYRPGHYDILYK

| Compound | log2 ratio of Biotin-Ahx-Ub-VS probe labelling (ALG13) | log2 ratio of Biotin-Ahx-Ub-VS probe labelling (ATXN3) | log2 ratio of Biotin-Ahx-Ub-VS probe labelling (BAP1) | log2 ratio of Biotin-Ahx-Ub-VS probe labelling (EIF3F) | log2 ratio of Biotin-Ahx-Ub-VS probe labelling (EIF3H) | log2 ratio of Biotin-Ahx-Ub-VS probe labelling (FAM105A) | log2 ratio of Biotin-Ahx-Ub-VS probe labelling (OTUB1) | log2 ratio of Biotin-Ahx-Ub-VS probe labelling (OTUD4) | log2 ratio of Biotin-Ahx-Ub-VS probe labelling (OTUD5) |
| --- | --- | --- | --- | --- | --- | --- | --- | --- | --- |
| Cc1ncsc1CCNC(=O)CCl | -1.18 (active) | 0.0484 | -0.27 | 0.501 | 0.195 | 0.185 | 0.885 | -0.271 | 0.163 |
| O=C(CCl)Nc1ccc2c(c1)OC(F)(F)O2 | 0.0874 | -0.411 | -1.92 (active) | -0.0462 | 0.0852 | -0.278 | 0.13 | -0.422 | -0.515 |
| Cl.O=C(CCl)NCCN1CCc2ccccc21 | -0.000809 | -0.887 | -1.61 (active) | -0.106 | 0.469 | 0.43 | 0.169 | -0.775 | -0.79 |
| O=C(CCl)N1CCC(c2ccn[nH]2)C1 (stereo unspecified) | -0.443 | -0.622 | -0.721 | -0.232 | 0.0161 | -0.198 | -0.156 | -0.303 | -0.376 |
